The values below come from PubChem BioAssay AID1851 (National Center for Advancing Translational Sciences (NCATS), 2009).

Where “and” joins values, the source holds several entries; their conditions need not be identical. Identical values can stand only once. The whole screen tested about 16,000 compounds, of which about 5,800 (36%) were called active. Inconclusive results (about 23%) are left out. The list shows a part of the results. A number with no mark means an inactive call. The call rests on the fitted dose curve; in most records, active means well fitted curve in the direction sought with a large enough effect; inconclusive means small, poorly fitted or top-dose-only effect, or effect the other way; inactive means no such curve, though single readings can be large or run the other way. Square brackets hold non-standard residues; d marks the D form. Peptide text beside a SMILES is read from it.
On the % scale 0 is the no-effect control and ±100 the full control effect.

Sequence of Cytochrome P450 2C19 (Homo sapiens) (P33261 whole entry, looked up): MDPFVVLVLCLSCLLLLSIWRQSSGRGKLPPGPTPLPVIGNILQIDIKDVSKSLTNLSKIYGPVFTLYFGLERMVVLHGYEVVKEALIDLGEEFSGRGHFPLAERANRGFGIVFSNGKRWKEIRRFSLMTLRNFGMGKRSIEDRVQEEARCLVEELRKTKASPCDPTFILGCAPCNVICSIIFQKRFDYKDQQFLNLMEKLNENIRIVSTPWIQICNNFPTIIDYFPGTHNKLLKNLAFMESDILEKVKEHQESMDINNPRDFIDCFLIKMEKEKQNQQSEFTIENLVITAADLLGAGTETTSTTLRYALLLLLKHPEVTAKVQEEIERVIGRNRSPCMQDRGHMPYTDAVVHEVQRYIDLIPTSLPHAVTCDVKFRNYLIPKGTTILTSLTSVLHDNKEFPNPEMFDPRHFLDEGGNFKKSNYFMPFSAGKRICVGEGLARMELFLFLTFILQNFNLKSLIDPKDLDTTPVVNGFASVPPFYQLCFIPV

The experiment concerns the target Cytochrome P450 2C19 (Homo sapiens) (UniProt P33261). The experiment can be described thus: Cytochrome panel assay with activity outcomes. The settings on record: recombinant CYP, pro-luciferin dealkylation, luminescence, p450-cyp2c19; series mostly up to 57.1 µM; activity, negative = inhibition: at the top concentration.
`Nc1nc(N)c2nn(-c3ccc(C(=O)O)cc3)nc2n1`: the “activity, negative = inhibition” value was 19.9% [at 11.4 µM].

On to `CS(=O)(=O)Nc1cccc(-c2nc(NCCN3CCOCC3)c3ccccc3n2)c1`, for which the “activity, negative = inhibition” value is -15.4%.

In the case of `CCOc1ccc(C(=O)Nc2cccc(-c3cc4ccccc4oc3=O)c2)cc1[N+](=O)[O-]`, the AC50 is 1.78 µM (active). As to `CCNc1ncc2ncc(=O)n(C[C@H]3CCCO3)c2n1`, the “activity, negative = inhibition” value is 13.9%.

Consider `Cc1ccccc1C(=O)c1c[nH]c(C(=O)NCC2CCCO2)c1` (configuration not stated), for which the AC50 was 1 µM (active).

Turning to `COc1ccccc1NC(=O)Nc1nnc(-c2ccco2)s1`, the AC50 was 1.78 µM (active).

Turning to `Cc1cc(Cn2cnc3c2C[C@@H](C(=O)O)N(C(=O)C(c2ccccc2)c2ccccc2)C3)ccc1N(C)C`, the AC50 is 1.58 µM (active).

For the molecule `CN(C)S(=O)(=O)c1ccc(C(=O)Nc2ccc(CN3CCCC3)cc2)cc1`, the “activity, negative = inhibition” value was -17.7%.

For `COc1ncc2ncc(=O)n(Cc3cccs3)c2n1`, the “activity, negative = inhibition” value was -42%.

On to `COCCn1c(=O)c(-c2cc(F)cc(F)c2)nc2cnc(N3CCNCC3)nc21`, for which the “activity, negative = inhibition” value was -41.5%.

With `O=c1ccc(NS(=O)(=O)c2ccccc2)cn1Cc1ccc(Cl)c(Cl)c1`, the AC50 is 0.2 µM (active).

For `O=C(CCS(=O)(=O)c1cccc2nsnc12)NC1CCCCC1`, the AC50 is 11.2 µM (active).

Regarding `C=CCNC(=S)N1CCN(c2ncc3c(=O)c(C(=O)O)cn(CC)c3n2)CC1`, the “activity, negative = inhibition” value is -24.5%.

`FC(F)(F)c1ccccc1-c1nccc(NCc2cccs2)n1`: the AC50 was 2 µM (active).

Turning to `NCC(=O)N[C@H](CO)C(=O)O` (H-Gly-[dS]-OH), the activity, negative = inhibition is -0.959% [at 11.4 µM].

One may read the AC50 as the concentration at which the activity in the assay is half-maximal.

Turning to `O=C(c1ccccc1)c1cc(F)c(N2CCOCC2)cc1Cl`, the half-maximal activity concentration (AC50) is 0.708 µM (active).

For `C[C@@H](C(=O)Nc1ccc2ccccc2c1)[C@@H]1C[C@@]1(C)[C@@H](N)c1ccccc1`, the “activity, negative = inhibition” value is -33.6%.

With `COc1ccc(OCCNS(=O)(=O)c2ccc3oc4ccccc4c3c2)cc1`, the AC50 was 2.24 µM (active).

`COC(=O)c1sccc1NC(=O)CSc1ccccc1NS(=O)(=O)c1ccc(Cl)cc1`: the AC50 was 0.794 µM (active).

Consider `NNS(=O)(=O)c1cc(C(=O)O)cc(C(=O)O)c1`, for which the activity, negative = inhibition was -25.2% [at 11.4 µM].

Turning to `Cc1cc(C(C#N)c2cccc(Cl)c2)n2ncnc2n1` (configuration not stated), the AC50 is 28.2 µM (active).

`Cn1c(=O)c(-c2ccccc2)nc2cnc(Oc3ccccc3)nc21`: the AC50 entry was “inactive”.

In the case of `Cc1ccc(CSc2nnc3c(n2)OC2(Nc4ccccc4-3)C(=O)Nc3ccc(F)cc32)cc1` (configuration not stated), the AC50 is 10 µM (active).

Regarding `Clc1ccccc1-c1nc(-c2ccccc2)n[nH]1`, the AC50 is 17.8 µM (active).

Consider `CCCn1c(=O)c2[nH]c(C3CCCC3)nc2n(CCC)c1=O`, for which the “activity, negative = inhibition” value is -41.7%.

`Cc1ccc(C(=O)N/N=C/c2cc(C)n(-c3ccc(Br)cc3)c2C)cc1[N+](=O)[O-]`: the “activity, negative = inhibition” value was -28.2%.

Turning to `CN(C)c1ncc2ncc(=O)n(C)c2n1`, the “activity, negative = inhibition” value was -19.2%.

For `Cc1cc(Cl)ccc1Oc1ncnc2oc(-c3ccccc3)cc12`, the AC50 is 1.12 µM (active).

For `Cc1ccc(N2C(=O)CSC2c2cccnc2)cc1F` (configuration not stated), the AC50 was 20 µM (active).

Regarding `COc1ccc(-n2c(=O)c(-c3cccs3)nc3cnc(Oc4ccccc4)nc32)cc1`, the “activity, negative = inhibition” value was -6.86%.

Consider `Cc1cc(C)nc(NS(=O)(=O)c2ccc(N)cc2)n1`, for which the activity, negative = inhibition is -5.99% [at 25.6 µM].

On to `C1CCN(CC[C@@H]2CCCCN2)CC1`, for which the activity, negative = inhibition is 0.696% [at 11.4 µM].

With `CCOC(=O)c1cnc(-c2ccccc2)nc1Oc1ccccc1`, the concentration at half-maximal activity (AC50) is 14.1 µM (active).

`NCS(=O)(=O)O`: the “activity, negative = inhibition” value was 8.81% [at 11.4 µM].

On to `CCC(=O)c1ccc(OCc2ccc(C(=O)OC)cc2)c(OC)c1`, for which the AC50 was 3.16 µM (active).

For `CCOc1cc(NC(=S)NCC2CCCO2)c(OCC)cc1NC(=O)c1cccc(C)c1` (configuration not stated), the AC50 was 11.2 µM (active).

For the molecule `CC1CC(C)CN(C/C=C/c2ccccc2[N+](=O)[O-])C1` (configuration not stated), the AC50 is 7.08 µM (active).

Turning to `CN(C)C(=O)/N=N\C(=O)N(C)C`, the “activity, negative = inhibition” value was -47.9%.

For the molecule `C[C@H](NC[C@H](O)CP(=O)(O)CC1CCCCC1)c1ccc(Cl)c(Cl)c1`, the “activity, negative = inhibition” value is -9.58%.

On to `O=C(Nc1ccccc1)N1CCC2(CC1)CCN(C(=O)c1cnccn1)CC2`, for which the “activity, negative = inhibition” value is -4.33%.

For `Cc1cccc(N2CC(O)=C(c3nc4ccccc4n3C)C2=N)c1`, the “activity, negative = inhibition” value is -26%.

In the case of `Cc1ccc(N(CCC#N)C(=O)CSc2ccc3c(c2)OCCO3)cc1`, the AC50 is 2 µM (active).

In the case of `CON(C)C(=O)c1nnc2c3ccccc3n(S(=O)(=O)c3ccc(C)cc3)c2n1`, the activity, negative = inhibition was 16% [at 11.4 µM] and 19.4% [at 11.4 µM].

On to `O[C@H](CNc1ccccn1)c1ccccc1`, for which the “activity, negative = inhibition” value is -7.78% [at 11.4 µM].

In the case of `N#Cc1cccc(-c2cc(-n3ccnc3)ncn2)c1`, the AC50 is 0.158 µM (active).

As to `NCCCCCc1nnc(SCc2ccccc2Cl)o1`, the AC50 was 4.47 µM (active).

Take `CCC(C)(C)N=C(NC#N)Nc1cccnc1`: the “activity, negative = inhibition” value was 15.9%.
